Bioassay records: PubChem, National Center for Advancing Translational Sciences (NCATS)
This is a sample that favours compounds with a hit; in the whole collection about 15% have one here.
12-LOX inh: Primary qHTS assay for inhibitors of human arachidonate 12S-lipoxygenase (ALOX12): Round 2. Polyunsaturated fatty acid lipoxygenase ALOX12 (Homo sapiens), P18054. purified 12hLO, xylenol orange hydroperoxide absorbance. Potency, µM (highest dose often 108 µM), without a hit: at the top dose activity change, negative = inhibition, usual class: inhibitors. 1.1% of 580,000 active
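Hydroperoxide product was detected by ferrous iron/xylenol orange as the 573 to 405 nm absorbance ratio. Arachidonic acid at 40 uM (final) was turned over for 30 min at room temperature by 150 nM human 12hLO, pH 7.0 Hepes buffer, after 15 min compound preincubation.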
RORg inh: qHTS for inhibitors of ROR gamma transcriptional activity. Nuclear receptor ROR-gamma (Mus musculus), P51450. Drosophila S2 Gal4-RORgamma UAS-luciferase reporter, 20 h. Potency, µM (top dose mostly 53.6 µM), inactives show at the top dose activity change, negative = inhibition, usual class: inhibitors. 5.4% of 310,000 active; further: nearly all actives have a fitted effect of over 60% in size
Target sequence (P51450 whole entry, looked up, the tested form may be a part): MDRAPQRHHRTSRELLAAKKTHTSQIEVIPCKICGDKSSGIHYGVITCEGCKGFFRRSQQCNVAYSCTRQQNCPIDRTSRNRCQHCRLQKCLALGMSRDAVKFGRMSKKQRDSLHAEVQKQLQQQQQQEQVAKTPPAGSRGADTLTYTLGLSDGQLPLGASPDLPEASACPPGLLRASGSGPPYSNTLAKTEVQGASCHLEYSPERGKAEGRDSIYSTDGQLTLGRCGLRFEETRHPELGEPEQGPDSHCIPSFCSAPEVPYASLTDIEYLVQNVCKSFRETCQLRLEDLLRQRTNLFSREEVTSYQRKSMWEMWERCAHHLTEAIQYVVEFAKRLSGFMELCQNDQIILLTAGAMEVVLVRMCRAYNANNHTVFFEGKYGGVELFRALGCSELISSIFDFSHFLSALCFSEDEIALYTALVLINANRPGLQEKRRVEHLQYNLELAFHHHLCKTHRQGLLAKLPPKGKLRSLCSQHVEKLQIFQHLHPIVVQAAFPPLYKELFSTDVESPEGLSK
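Compounds are pin-transferred onto Drosophila Schneider cells expressing a copper-inducible Gal4–ROR gamma transactivation domain fusion. After 1 hr, copper sulfate is added to 700 uM final; luciferase is read 20 hr later.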
ELG1 DNA repair: qHTS screen for small molecules that inhibit ELG1-dependent DNA repair in human embryonic kidney (HEK293T) cells expressing luciferase-tagged ELG1 | HEK293T ELG1-luciferase reporter, luminescence, 16 h; DNA damage induced by 5-fluorouridine | Potency, µM (highest dose often 46.1 µM), inactives show top-dose activity change, negative = inhibition, most hits filed as inhibitors | 2.3% of 330,000 active; further: nearly all actives have a fitted effect of over 55% in size
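HEK293T cells expressing luciferase-tagged ELG1 (2,000/well) received 5-Fluorouridine plus compound or DMSO for 16 hr at 37 °C. Luciferase was read by ONE-Glo luminescence after 30 min at room temperature.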
TDP1 cell noCPT: qHTS for Inhibitors of human tyrosyl-DNA phosphodiesterase 1 (TDP1): qHTS in cells in absence of CPT. DT40 Tdp1-/- hTDP1 cells, no CPT, ATP luminescence, 48 h. Potency, µM (highest dose often 46.2 µM), for inactives: top-dose activity change, negative = growth inhibition, most hits filed as inhibitors. 15% of 420,000 active; further: nearly all actives have a fitted effect of over 55% in size
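Chicken DT40 Tdp1-/- cells stably complemented with human TDP1 were seeded at 400 cells/well with DMSO in place of 20 nM camptothecin. After compound pinning, cells grew at least 48 hr at 37 °C; viability read by CellTiter-Glo luminescence.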
DT40 TDP1 CPT: qHTS for Inhibitors of human tyrosyl-DNA phosphodiesterase 1 (TDP1): qHTS in cells in presence of CPT. AID 686979, 2013. 12% of 420,000 active. Potency, µM (titrated, usually from 46.2 µM), for the others: at the top dose activity change, negative = growth inhibition, actives largely listed as inhibitors. chicken DT40 Tdp1-/-;hTDP1 cells + 20 nM CPT, ATP luminescence, 48 h; further: nearly all actives have a fitted effect of over 55% in size
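Chicken DT40 Tdp1-/- cells complemented with human TDP1, 400 cells/well, exposed to compounds plus 20 nM camptothecin for at least 48 h at 37 C; viability read as ATP content by CellTiter-Glo luminescence.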
VP16 counter: VP16 counterscreen qHTS for inhibitors of ROR gamma transcriptional activity; 3.5% of 310,000 active; Drosophila S2 Gal4-VP16 UAS-luciferase, luminescence, 20 h; Potency, µM (doses to about 53.6 µM), inactives show top-dose activity, negative = inhibition, usual class: inhibitors; AID 2546, 2010;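 further: Gal4-VP16 expression switched on by copper sulfate through the metallothionein promoter; nearly all actives have a fitted effect of over 50% in size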
The depositor's hits bear a star; ? = inconclusive; · = no result given; [ ] = dose if it differs, or a comment. The call rests on the fitted dose curve; in most records, active means well fitted curve in the direction sought with a large enough effect; inconclusive means small, poorly fitted or top-dose-only effect, or another doubt; inactive means no such curve, though single readings can be large; an effect the other way counts as inactive or inconclusive. On the % scale 0 is the no-effect control and ±100 the full control effect; potency means the concentration at half of the fitted maximal effect.

SMILES	12-LOX inh	RORg inh	ELG1 DNA repair	TDP1 cell noCPT	DT40 TDP1 CPT	VP16 counter
COc1ccc([C@H]2N[C@]3(CCCN(Cc4ccc(F)cc4)C3=O)[C@H]3C(=O)N(C)C(=O)[C@@H]23)cc1	?	·	·	-25.3%	-10.7%	·
CN(Cc1cccc(Cl)c1Cl)C(=O)c1ccccc1SCC(=O)N1CCCC1	12.1%	·	·	13µM*	11.6µM*	·
CS(=O)(=O)c1ccc(C(=O)NCC2(N3CCOCC3)CCCCC2)cc1	0.9%	·	8.0%	-15.1%	6.2%	·
CCCNC(=O)[C@H]1O[C@@H]1C(=O)N[C@H](C(=O)N1CCC[C@H]1C(=O)OC)[C@@H](C)CC	9.1%	·	·	2.42µM*	1.92µM*	·
CCCn1nc(C(=O)Nc2cc(S(=O)(=O)Nc3ccc(OC)cc3)ccc2O)c2ccccc2c1=O	-12.8%	·	16.4µM*	?	?	·
Cc1ccc(CN(C(=O)COc2ccc([N+](=O)[O-])cc2)c2ccccn2)o1	-10.0%	·	·	?	-17.2%	·
C/C(=N\NS(=O)(=O)c1ccc(Br)cc1)c1ccncc1	31.6µM*	11.3%	0.6%	?	11.6µM*	-3.9%
CCNC(=O)NC(=O)CN(Cc1ccccc1)c1ccccc1	29.3%	·	·	·	·	·
CN(C)NC(=O)c1cccc(Cl)c1	?	16.2%	?	0.4%	-4.6%	1.4%
Cc1cc(/C=C2\Sc3ccccc3N2C)cc(C)[n+]1CC1CCCO1 (centres undefined)	-22.5%	2.82µM*	?	0.0259µM*	0.0082µM*	2µM*
CN(C)C[C@@H]1CN(c2ncccn2)C[C@H]1NC(=O)c1ccccc1Cl	14.3%	·	·	·	·	·
O=C(NCc1ccc(Cl)cc1)c1ccc(-c2ccccc2C(F)(F)F)o1	-7.6%	-9.1%	3.9%	23.1µM*	20.6µM*	-13.4%
Cc1onc(-c2ccccc2Cl)c1C(=O)NCc1nc(-c2ccccc2)no1	92.8%	13.7%	?	9.2µM*	9.2µM*	4.7%
CC(C)(C)OC(=O)N1CCC(NC(=O)c2[nH]cnc2C(=O)Nc2ccc(Cl)cc2)CC1	-15.9%	·	?	?	?	·
COc1ccc2c(c1)c(CC(=O)OCC(N)=O)c(C)n2C(=O)c1ccc(Cl)cc1	?	21.4%	-26.5%	?	?	1.0%
O=C(NCC(=O)N1CCN(c2ccccc2O)CC1)c1ccc2c(c1)OCO2	31.6µM*	·	-10.6%	4.3%	-10.7%	·
O=C(Cc1cccc(F)c1)N1CCC(Cc2nncn2-c2ccccc2)CC1	11.6%	·	·	·	·	·
COc1cccc(N2CCN(C(=O)c3cc4c(=O)n(Cc5ccco5)ccc4nc3C)CC2)c1	-25.3%	·	·	16.4µM*	16.4µM*	·
O=C(/C=C/Nc1ccc(OCc2ccccc2)cc1)c1ccc(Br)cc1	-17.3%	·	·	·	·	·
O=C(Nc1nnc(Cc2c[nH]c3ccccc23)s1)C1CCCCC1	24.4%	·	·	·	·	·
COc1ccc(OC)c(CCNC(=O)c2c(C)oc3ncn(CC(C)C)c(=O)c23)c1	-8.1%	·	·	18.4µM*	?	·
Cc1cnccc1CN(C)C(=O)c1cc(COc2ccc(-n3cncn3)cc2)on1	101.6%	·	·	·	·	·
Cc1cc(C)n(-c2nc3sc4c(c3c3nnc(SC(C)C)n23)CC(C)(C)OC4)n1	0.0%	·	·	-27.9%	-12.8%	·
COCCNc1nc(Oc2cccc(NC(C)=O)c2)c2sccc2n1	-3.2%	·	·	-22.6%	?	·
CCCn1c(SCc2cc(=O)oc3cc(C)c(C(C)C)cc23)n[nH]c1=O	-0.2%	·	·	·	·	·
SMILES	12-LOX inh	RORg inh	ELG1 DNA repair	TDP1 cell noCPT	DT40 TDP1 CPT	VP16 counter
Cc1ccccc1/C=N/NC(=O)c1ccc(C(C)(C)C)cc1	-5.9%	·	·	·	·	·
CCCN1C/C(=C/c2ccc3c(c2)OCO3)C(=O)/C(=C/c2ccc3c(c2)OCO3)C1	?	-6.2%	23.1µM*	13µM*	14.6µM*	1.5%
CCc1ccc(NC(=S)N2CCN(c3cccc(OC)c3)CC2)cc1	-9.7%	12.6µM*	?	-17.7%	-23.7%	?
Cc1cccc(N2CCN([C@H]3CS(=O)(=O)C[C@@H]3S(=O)(=O)c3ccc(Cl)cc3)CC2)c1C	1.5%	·	·	·	·	·
COC(c1ccc(Cl)cc1)(c1ccc(Cl)cc1)C(Oc1nc(C)cc(C)n1)C(=O)O (centres undefined)	-23.4%	?	19.3%	14.6µM*	?	13.4%
O=C(N/N=C/c1sc(=O)n(-c2ccccc2)c1Cl)c1ccncc1	0.9%	7.08µM*	?	?	?	11.2µM*
O=C(NCc1ccco1)c1cccc2c1C(=O)c1ccc(N3CCC(Cc4ccccc4)CC3)cc1S2(=O)=O	·	·	?	13µM*	13µM*	·
CCOc1ccccc1C(=O)Nc1nonc1-c1ccc(OC(C)C)cc1	3.7%	·	·	·	·	·
CC1(C(=O)Nc2ccc3c(c2)OCCO3)CCN1C(=O)C/C=C/c1ccccc1 (centres undefined)	7.1%	·	·	?	29.1µM*	·
O=C(Cn1cnc2c(cnn2-c2ccccc2)c1=O)N1CCCc2ccccc21	21.9%	22.8%	20.6µM*	?	?	-10.7%
COc1cc(CNc2cccc3[nH]c(C(F)(F)F)nc23)cc(OC)c1	-4.8%	?	?	25.9µM*	23.1µM*	-10.8%
COc1cccc(-c2noc(COC(=O)C3=CN(C)S(=O)(=O)N=C3C)n2)c1	33.6%	·	·	·	·	·
Cc1ccc(Cl)cc1N1CCN(C(=O)Cn2cnc3nc4c(cc3c2=O)CCCC4)CC1	-13.2%	·	·	?	?	·
COc1ccc(C(CNC(=O)c2ccc(-c3nc4ccccc4s3)o2)N2CCCC2)cc1 (centres undefined)	199.5%	·	?	20.6µM*	23.1µM*	·
Cc1ccccc1NC(=S)N1CCN(Cc2ccccc2)CC1	6.2%	?	-3.3%	?	12.4%	?
CN(CC1CCOC1)S(=O)(=O)Cc1ccccc1Cl (centres undefined)	4.0%	·	·	·	·	·
CCOCCCNC(=S)Nc1cc(OCC)c(NC(=O)c2ccco2)cc1OCC	0.0%	7.94µM*	?	-20.4%	-1.6%	-3.9%
O=C(C1=C[C@@H](c2ccc(Br)cc2)C[C@@H](OCCCCO)O1)N1CCN(Cc2ccc3c(c2)OCO3)CC1	-21.1%	?	0.0%	?	?	?
COc1ccccc1CNC[C@H]1O[C@H](Cc2cc(CN(C)Cc3ccccc3)on2)CC[C@@H]1O	45.8%	·	·	·	·	·
CC(=O)Nc1cccc(C(=O)NC2CCCN(c3cc(-c4ccc(Cl)cc4)[nH]n3)C2)c1 (centres undefined)	4.7%	·	·	·	·	·
Cc1ccccc1C(=O)N1CCC(C(=O)Nc2ccc(C(C)C)cc2)CC1	1.9%	6.3%	11.8%	5.17µM*	7.31µM*	-12.4%
COc1cc(OCc2ccccc2)ccc1CN1CC[C@@]2(O)CCNC[C@H]2C1	39.5%	·	·	·	·	·
